# Data: PubChem BioAssay (EPA / NIEHS)
# Inconclusive results are not listed. Active and inactive are the calls of the source. How the source made its calls, unless noted: active means hit-call score of the fitted dose curve at least 0.9, where 1 is the maximum; inactive means score below 0.9.
# How the values were obtained:
# [1] = read-out: Macrophage colony-stimulating factor (MCSF), CSF1 (gene 1435); test: BSK_LPS_MCSF: BioMAP Diversity Plus: LPS Assay for Macrophage colony-stimulating factor (MCSF) Biomarker Activity (AID 2283083); details: primary human HUVEC with PBMC; actives raise or lower the signal
# Outline: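 HUVEC + PBMC co-culture (human primary), 24 h post-dose; M-CSF by ELISA; gain/loss of signal fitted bidirectionally vs DMSO baseline.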
# [2] = read-out: Tissue Factor, F3 (gene 2152); test: BSK_LPS_TissueFactor: BioMAP Diversity Plus: LPS Assay for Tissue Factor Biomarker Activity (AID 2283084); details: primary human HUVEC with PBMC; actives raise or lower the signal
# Outline: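 HUVEC/PBMC co-culture, LPS-activated; CD142 ELISA read 24 h post-dose; bidirectional curve fit vs DMSO negative control.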
# [3] = read-out: Tumor necrosis factor (Homo sapiens) (UniProt P01375); test: BSK_LPS_TNFa: BioMAP Diversity Plus: LPS Assay for Tumour Necrosis Factor alpha (TNFa) Biomarker Activity (AID 2283085); details: primary human HUVEC with PBMC; actives raise or lower the signal
# Outline: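 Cells (umbilical vein endothelium plus peripheral blood mononuclear cells) were dosed with chemical, incubated 24 h, then TNFa was quantified by ELISA; values derive from bidirectional fitting with DMSO as baseline.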
# [4] = read-out: Vascular cell adhesion molecule 1 (VCAM1), VCAM1 (gene 7412); test: BSK_LPS_VCAM1: BioMAP Diversity Plus: LPS Assay for Vascular cell adhesion molecule 1 (VCAM1) Biomarker Activity (AID 2283086); details: primary human HUVEC with PBMC; actives raise or lower the signal
# Outline: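 Cells are dosed in an LPS-stimulated endothelial/mononuclear co-culture and, after 24 h, VCAM-1 is quantified by ELISA. Activity in either direction is fitted relative to the DMSO negative control.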
# CD38, CD38 (gene 952) = test: BSK_SAg_CD38: BioMAP Diversity Plus: SAg Assay for CD38 Biomarker Activity (AID 2283087); details: primary human HUVEC with PBMC; actives raise or lower the signal
# Outline: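 CD38 quantified by ELISA (fluorescence) in a superantigen-activated endothelial cell–PBMC co-culture at 24 h post-dose. Activity fitted in both directions relative to DMSO; parallel SRB and Alamar Blue cytotoxicity read-outs.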
# CD40, CD40 (gene 958) = test: BSK_SAg_CD40: BioMAP Diversity Plus: SAg Assay for CD40 Biomarker Activity (AID 2283088); details: primary human HUVEC with PBMC; actives raise or lower the signal
# Outline: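 HUVEC/PBMC co-culture, 24 h post-dose; CD40 by ELISA, fluorescence intensity; bidirectional fit vs DMSO negative control.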
# CD69, CD69 (gene 969) = test: BSK_SAg_CD69: BioMAP Diversity Plus: SAg Assay for CD69 Biomarker Activity (AID 2283089); details: primary human HUVEC with PBMC; actives raise or lower the signal;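 on AC50: cell surface CD69 protein quantified by ELISA with fluorescence detection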
# Outline: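 Endothelial/PBMC co-culture; chemical added; 24 h incubation; CD69 ELISA with fluorescence detection; bidirectional fit vs DMSO.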
# [5] = read-out: Monocyte Chemoattractant Protein-1 (MCP1), CCL2 (gene 6347); test: BSK_SAg_MCP1: BioMAP Diversity Plus: SAg Assay for Monocyte Chemoattractant Protein-1 (MCP1) Biomarker Activity (AID 2283090); details: primary human HUVEC with PBMC; actives raise or lower the signal
# Outline: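 Values derive from bidirectional fitting of ELISA-measured MCP1 against DMSO controls. Readings were taken 24 h after dosing human vascular endothelial cells co-cultured with peripheral blood mononuclear cells under superantigen stimulation.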
# [6] = read-out: E-selectin (Homo sapiens) (UniProt P16581); test: BSK_SAg_Eselectin: BioMAP Diversity Plus: SAg Assay for Eselectin Biomarker Activity (AID 2283091); details: primary human HUVEC with PBMC; actives raise or lower the signal
# Outline: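 E-selectin ELISA readout at 24 h post-dosing in human umbilical vein endothelial cell/PBMC co-culture; gain or loss of signal fitted relative to DMSO baseline.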
# [7] = read-out: Monokine induced gamma interferon (MIG), CXCL9 (gene 4283); test: BSK_SAg_MIG: BioMAP Diversity Plus: SAg Assay for Monokine induced gamma interferon (MIG) Biomarker Activity (AID 2283092); details: primary human HUVEC with PBMC; actives raise or lower the signal
# Outline: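 Measures CXCL9 protein by ELISA in a human vascular primary-cell co-culture (umbilical vein endothelium with PBMC) 24 h after chemical addition. Activity is scored up or down from the DMSO control.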
# [8] = BSK_SAg_PBMCCytotoxicity: PBMC Cytotoxicity Assessment in the BioMAP Diversity Plus: SAg Assay (AID 2283093); details: primary human HUVEC with PBMC;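 further: fitted both ways against DMSO so a hit may be loss or gain of signal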;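 on AC50: PBMC superantigen activated with SEB plus TSST-1 one hour after compound addition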
# Outline: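 PBMC viability by Alamar Blue reduction, fluorescence read at 546/580 nm after 6 h dye exposure. Cells were dosed 1 h before SEB plus TSST-1 activation (20 ng/mL final each), then held 90 h; endothelial/PBMC human co-culture.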
# [9] = read-out: Interleukin-8 (IL8), CXCL8 (gene 3576); test: BSK_SAg_IL8: BioMAP Diversity Plus: SAg Assay for Interleukin-8 (IL8) Biomarker Activity (AID 2283094); details: primary human HUVEC with PBMC; actives raise or lower the signal
# Outline: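 Chemicals were dosed onto a human endothelial–PBMC co-culture, and IL-8 was quantified by ELISA after 24 h. Both increases and decreases were fitted relative to DMSO.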
# [10] = BSK_SAg_SRB: Viability Assessment in the BioMAP Diversity Plus: SAg Assay (AID 2283096); details: primary human HUVEC with PBMC;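 further: cells read one day after compound addition; hits may be either gain or loss of signal compared with DMSO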
# Outline: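 Compounds were added to a human vascular co-culture of umbilical vein endothelium and PBMC. After 24 h, parallel cultures were fixed with 10% TCA, stained with 0.1% sulforhodamine B and read at 560 nm. Gain or loss of signal was fitted relative to DMSO.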
# [11] = BSK_SAg_Proliferation: Cell Proliferation Assessment in the BioMAP Diversity Plus: SAg Assay (AID 2283095); details: primary human HUVEC with PBMC;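 further: relative cell number as total protein by SRB absorbance in sub-confluent culture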
# Outline: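 Absorbance of sulforhodamine B at 560 nm reports total protein in a human vascular endothelial/PBMC co-culture after 96 h chemical exposure. Gain or loss of signal is fitted in both directions against DMSO.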
# [12] = molecular target: human CYP1A1, CYP1A1 (gene 1543) (UniProt P04798); test: NVS_ADME_hCYP1A1: NovaScreen (NVS) CYP450-related Enzyme Activity (ADME) Assay for human CYP1A1 (AID 2283100; active means hit-call score of the fitted dose curve at least 0.9, where 1 is the maximum)
# Chain of human CYP1A1, CYP1A1 (gene 1543) (P04798 whole entry, looked up): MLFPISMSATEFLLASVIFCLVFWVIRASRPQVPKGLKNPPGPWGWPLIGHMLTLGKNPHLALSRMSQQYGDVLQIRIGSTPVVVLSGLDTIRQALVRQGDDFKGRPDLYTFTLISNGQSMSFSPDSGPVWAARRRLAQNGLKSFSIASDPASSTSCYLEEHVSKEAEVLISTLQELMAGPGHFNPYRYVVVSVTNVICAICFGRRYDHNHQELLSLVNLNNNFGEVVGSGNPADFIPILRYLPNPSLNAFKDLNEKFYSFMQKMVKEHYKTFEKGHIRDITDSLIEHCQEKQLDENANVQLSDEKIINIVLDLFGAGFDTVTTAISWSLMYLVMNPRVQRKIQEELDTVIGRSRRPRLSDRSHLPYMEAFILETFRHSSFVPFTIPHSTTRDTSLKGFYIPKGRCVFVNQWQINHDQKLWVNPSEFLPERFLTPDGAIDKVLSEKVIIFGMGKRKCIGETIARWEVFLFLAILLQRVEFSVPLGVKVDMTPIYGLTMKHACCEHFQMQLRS
# Outline: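 Read-out: fluorescence intensity from enzymatic turnover of substrate by recombinant CYP1A1, loss of signal indicating inhibition. Incubation 1 h post-dose. Primary single-point 10 uM in duplicate; actives rerun singly with top concentration 20 uM.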
# [13] = molecular target: Cytochrome P450 3A4 (Homo sapiens) (UniProt P08684); test: NVS_ADME_hCYP3A4: NovaScreen (NVS) CYP450-related Enzyme Activity (ADME) Assay for human CYP3A4 (AID 2283110; active means hit-call score of the fitted dose curve at least 0.9, where 1 is the maximum)
# Chain of Cytochrome P450 3A4 (Homo sapiens) (P08684 whole entry, looked up): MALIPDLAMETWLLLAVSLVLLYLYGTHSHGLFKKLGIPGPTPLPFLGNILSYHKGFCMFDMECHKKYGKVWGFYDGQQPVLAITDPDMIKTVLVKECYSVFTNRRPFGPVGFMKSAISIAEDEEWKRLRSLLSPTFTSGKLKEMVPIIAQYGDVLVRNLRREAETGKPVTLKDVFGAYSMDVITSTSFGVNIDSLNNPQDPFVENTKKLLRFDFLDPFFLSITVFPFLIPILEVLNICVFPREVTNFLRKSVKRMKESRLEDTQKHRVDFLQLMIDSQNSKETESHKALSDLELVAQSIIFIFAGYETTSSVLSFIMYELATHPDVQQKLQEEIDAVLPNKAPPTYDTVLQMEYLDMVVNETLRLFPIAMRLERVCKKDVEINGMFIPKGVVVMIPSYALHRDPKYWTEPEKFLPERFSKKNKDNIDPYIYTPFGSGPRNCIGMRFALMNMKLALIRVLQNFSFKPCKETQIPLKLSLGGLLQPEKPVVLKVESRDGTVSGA
# Outline: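 Recombinant CYP3A4 from insect cells, fluorescence enzyme read-out, 0.33 h after chemical addition. Acetonitrile = negative control/baseline. Primary HTS: 10 uM in duplicate; actives re-tested in concentration series.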
# [14] = molecular target: human CYP2D6, CYP2D6 (gene 1565) (UniProt P10635); test: NVS_ADME_hCYP2D6: NovaScreen (NVS) CYP450-related Enzyme Activity (ADME) Assay for human CYP2D6 (AID 2283107; active means hit-call score of the fitted dose curve at least 0.9, where 1 is the maximum)
# Chain of human CYP2D6, CYP2D6 (gene 1565) (P10635 whole entry, looked up): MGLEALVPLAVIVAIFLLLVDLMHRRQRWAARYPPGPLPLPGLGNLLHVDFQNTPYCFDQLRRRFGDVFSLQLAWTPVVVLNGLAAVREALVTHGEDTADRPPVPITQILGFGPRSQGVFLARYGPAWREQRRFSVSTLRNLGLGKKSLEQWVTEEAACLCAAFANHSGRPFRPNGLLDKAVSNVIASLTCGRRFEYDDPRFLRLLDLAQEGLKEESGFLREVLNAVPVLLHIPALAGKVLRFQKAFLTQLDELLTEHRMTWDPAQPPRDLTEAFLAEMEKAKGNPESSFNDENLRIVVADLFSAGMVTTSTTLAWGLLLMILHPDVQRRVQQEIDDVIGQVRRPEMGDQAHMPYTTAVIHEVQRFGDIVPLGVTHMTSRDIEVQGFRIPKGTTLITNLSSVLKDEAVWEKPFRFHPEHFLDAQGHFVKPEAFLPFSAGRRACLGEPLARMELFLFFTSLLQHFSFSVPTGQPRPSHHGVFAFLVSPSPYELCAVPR
# Outline: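 Fluorescence intensity read 1 h post-dosing; insect-cell-expressed recombinant protein with fluorogenic substrate, no cells. Activity is scored as signal loss relative to acetonitrile baseline, first at a single 10 uM concentration in duplicate, then as concentration series for confirmed actives.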
# Chain of Tumor necrosis factor (Homo sapiens) (P01375 whole entry, looked up): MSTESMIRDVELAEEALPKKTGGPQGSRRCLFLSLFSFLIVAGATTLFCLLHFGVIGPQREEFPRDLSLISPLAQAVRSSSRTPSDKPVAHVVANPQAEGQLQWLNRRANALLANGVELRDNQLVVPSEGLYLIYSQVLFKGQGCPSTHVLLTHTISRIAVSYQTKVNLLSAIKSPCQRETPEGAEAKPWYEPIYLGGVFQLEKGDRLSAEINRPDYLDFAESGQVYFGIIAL
# Chain of E-selectin (Homo sapiens) (P16581 whole entry, looked up): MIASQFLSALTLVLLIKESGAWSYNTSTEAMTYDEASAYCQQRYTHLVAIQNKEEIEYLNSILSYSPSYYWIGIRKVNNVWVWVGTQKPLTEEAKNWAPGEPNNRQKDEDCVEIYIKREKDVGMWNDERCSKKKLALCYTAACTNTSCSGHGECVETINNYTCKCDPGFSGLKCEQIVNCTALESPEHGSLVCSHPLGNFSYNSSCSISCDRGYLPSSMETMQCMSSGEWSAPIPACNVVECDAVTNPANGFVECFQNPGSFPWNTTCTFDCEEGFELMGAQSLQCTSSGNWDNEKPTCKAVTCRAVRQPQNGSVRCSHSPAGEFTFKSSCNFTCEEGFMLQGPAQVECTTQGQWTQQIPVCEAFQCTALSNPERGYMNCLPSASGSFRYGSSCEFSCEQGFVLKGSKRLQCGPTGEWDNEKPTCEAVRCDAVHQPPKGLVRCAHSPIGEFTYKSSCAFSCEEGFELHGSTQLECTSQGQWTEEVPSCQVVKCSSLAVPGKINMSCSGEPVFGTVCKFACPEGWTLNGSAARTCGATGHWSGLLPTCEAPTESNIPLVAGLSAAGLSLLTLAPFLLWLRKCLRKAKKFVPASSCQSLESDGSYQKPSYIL
smiles,measurement,setting,value
O=C(O)C(F)(F)C(F)(F)C(F)(F)OC(F)(F)F,outcome,[1],inactive
same,outcome,[2],inactive
same,outcome,[3],inactive
same,outcome,[4],inactive
same,outcome,"CD38, CD38 (gene 952)",inactive
same,outcome,"CD40, CD40 (gene 958)",inactive
same,outcome,"CD69, CD69 (gene 969)",inactive
same,outcome,[5],inactive
same,outcome,[6],inactive
same,outcome,[7],inactive
same,outcome,[8],inactive
same,outcome,[9],inactive
same,outcome,[10],inactive
NCC(F)(F)C(F)(F)C(F)(F)C(F)(F)C(F)(F)C(F)(F)C(F)(F)C(F)(F)F,outcome,[1],inactive
same,outcome,[2],inactive
same,outcome,[3],inactive
same,outcome,[4],inactive
same,outcome,"CD38, CD38 (gene 952)",inactive
same,outcome,"CD40, CD40 (gene 958)",inactive
same,outcome,"CD69, CD69 (gene 969)",inactive
same,outcome,[5],inactive
same,outcome,[6],inactive
same,outcome,[7],inactive
same,outcome,[8],inactive
same,outcome,[9],inactive
same,outcome,[11],inactive
same,outcome,[10],inactive
CCCCCCCCn1sc(Cl)c(Cl)c1=O,outcome,[12],inactive
OCC(F)(F)C(F)(F)C(F)(F)CO,outcome,[1],inactive
same,outcome,[2],inactive
same,outcome,[3],inactive
same,outcome,[4],inactive
same,outcome,"CD38, CD38 (gene 952)",inactive
same,outcome,"CD40, CD40 (gene 958)",inactive
same,outcome,"CD69, CD69 (gene 969)",inactive
same,outcome,[5],inactive
same,outcome,[6],inactive
same,outcome,[7],inactive
same,outcome,[8],inactive
same,outcome,[9],inactive
same,outcome,[10],inactive
NC(=O)C(F)(F)C(F)(F)C(F)(F)C(F)(F)C(F)(F)C(F)(F)C(F)(F)F,outcome,[1],inactive
same,outcome,[2],inactive
same,outcome,[3],inactive
same,outcome,[4],inactive
same,outcome,"CD38, CD38 (gene 952)",inactive
same,outcome,"CD40, CD40 (gene 958)",inactive
same,outcome,"CD69, CD69 (gene 969)",inactive
same,outcome,[5],inactive
same,outcome,[6],inactive
same,outcome,[7],inactive
same,outcome,[8],inactive
same,outcome,[9],inactive
same,outcome,[11],inactive
same,outcome,[10],inactive
CC(C)CCCC(C)CCO (stereo not drawn),outcome,[1],inactive
same,outcome,[2],inactive
same,outcome,[3],inactive
same,outcome,[4],inactive
same,outcome,"CD38, CD38 (gene 952)",inactive
same,outcome,"CD40, CD40 (gene 958)",inactive
same,outcome,"CD69, CD69 (gene 969)",inactive
same,outcome,[5],inactive
same,AC50,[6],20 µM (active)
same,outcome,[7],inactive
same,AC50,[8],30.6 µM (active)
same,outcome,[9],inactive
same,outcome,[10],inactive
NC(=O)C(F)(F)C(F)(F)C(F)(F)C(F)F,outcome,[1],inactive
same,outcome,[2],inactive
same,outcome,[3],inactive
same,outcome,[4],inactive
same,outcome,"CD38, CD38 (gene 952)",inactive
same,outcome,"CD40, CD40 (gene 958)",inactive
same,outcome,"CD69, CD69 (gene 969)",inactive
same,outcome,[5],inactive
same,outcome,[6],inactive
same,outcome,[7],inactive
same,outcome,[8],inactive
same,outcome,[9],inactive
same,outcome,[11],inactive
same,outcome,[10],inactive
COC(=O)c1ccc(C=O)cc1,AC50,[13],0.00779 µM (active)
O=C1c2c(O)ccc(Nc3ccc(CCO)cc3)c2C(=O)c2c([N+](=O)[O-])ccc(O)c21,AC50,[1],7.53 µM (active)
same,AC50,[2],3.97 µM (active)
same,outcome,[3],inactive
same,AC50,[4],20 µM (active)
same,AC50,"CD38, CD38 (gene 952)",20 µM (active)
same,AC50,"CD40, CD40 (gene 958)",25.9 µM (active)
same,AC50,"CD69, CD69 (gene 969)",14.2 µM (active)
same,outcome,[5],inactive
same,outcome,[6],inactive
same,AC50,[7],33.7 µM (active)
same,AC50,[8],9.47 µM (active)
same,AC50,[9],0.379 µM (active)
same,AC50,[11],20 µM (active)
same,outcome,[10],inactive
same,AC50,[14],5 µM (active)
